Experimental data from PubChem BioAssay (EPA / NIEHS).
Inconclusive results are not listed. Activity calls are given as the source filed them. Rule for the calls: active = hit-call score of the fitted dose curve at least 0.9, where 1 is the maximum; inconclusive = response in the unintended direction; inactive = score below 0.9.

Experiments:
[1] = molecular target: human CYP2C9, CYP2C9 (gene 1559) (UniProt P11712); experiment: NVS_ADME_hCYP2C9: NovaScreen (NVS) CYP450-related Enzyme Activity (ADME) Assay for human CYP2C9 (AID 2283108)
Chain of human CYP2C9, CYP2C9 (gene 1559) (P11712 whole entry, looked up): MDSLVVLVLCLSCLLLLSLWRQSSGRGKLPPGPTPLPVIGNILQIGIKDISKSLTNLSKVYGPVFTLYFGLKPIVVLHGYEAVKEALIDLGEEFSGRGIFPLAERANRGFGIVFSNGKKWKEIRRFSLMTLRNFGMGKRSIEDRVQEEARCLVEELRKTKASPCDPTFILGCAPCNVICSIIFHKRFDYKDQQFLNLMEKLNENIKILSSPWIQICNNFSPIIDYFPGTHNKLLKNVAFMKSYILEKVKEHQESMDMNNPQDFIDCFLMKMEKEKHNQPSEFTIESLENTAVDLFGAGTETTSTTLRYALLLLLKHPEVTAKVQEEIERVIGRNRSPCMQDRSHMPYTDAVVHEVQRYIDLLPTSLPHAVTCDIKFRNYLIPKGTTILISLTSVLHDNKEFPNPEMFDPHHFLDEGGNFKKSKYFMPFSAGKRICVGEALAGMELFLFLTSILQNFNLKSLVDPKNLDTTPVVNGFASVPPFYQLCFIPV
In short: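 Fluorescence readout of CYP2C9 activity (SF9-expressed human enzyme) at 0.75 h. The primary screen used 10 uM in duplicate, with concentration-response follow-up for actives; acetonitrile was the negative control.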

[2] = molecular target: human Aurora Kinase A - serine/threonine-protein Kinase 6 (AurA), AURKA (gene 6790) (UniProt O14965); experiment: NVS_ENZ_hAurA: NovaScreen (NVS) Enzymatic Assay for human Aurora Kinase A - serine/threonine-protein Kinase 6 (AurA) (AID 2283142)
Chain of human Aurora Kinase A - serine/threonine-protein Kinase 6 (AurA), AURKA (gene 6790) (O14965 whole entry, looked up): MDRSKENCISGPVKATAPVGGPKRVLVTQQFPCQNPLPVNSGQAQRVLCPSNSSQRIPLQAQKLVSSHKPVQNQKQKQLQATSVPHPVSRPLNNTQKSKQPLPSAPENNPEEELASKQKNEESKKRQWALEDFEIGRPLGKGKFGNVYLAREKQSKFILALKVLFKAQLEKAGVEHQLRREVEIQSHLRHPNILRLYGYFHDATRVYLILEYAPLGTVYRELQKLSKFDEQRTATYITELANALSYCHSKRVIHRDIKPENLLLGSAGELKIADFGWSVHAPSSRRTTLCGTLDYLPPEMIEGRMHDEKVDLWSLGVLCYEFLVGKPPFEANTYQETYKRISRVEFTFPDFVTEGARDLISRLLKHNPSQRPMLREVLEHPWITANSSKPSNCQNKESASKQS
In short: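 Cell-free enzymatic assay with human Aurora A, 1 hour after dosing. Fluorescent substrate turnover detected after electrophoretic mobility shift separation of substrate and product. Screened at 25 uM, actives retested in concentration-response up to 50 uM.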

[3] = molecular target: human CYP2D6, CYP2D6 (gene 1565) (UniProt P10635); experiment: NVS_ADME_hCYP2D6: NovaScreen (NVS) CYP450-related Enzyme Activity (ADME) Assay for human CYP2D6 (AID 2283107)
Chain of human CYP2D6, CYP2D6 (gene 1565) (P10635 whole entry, looked up): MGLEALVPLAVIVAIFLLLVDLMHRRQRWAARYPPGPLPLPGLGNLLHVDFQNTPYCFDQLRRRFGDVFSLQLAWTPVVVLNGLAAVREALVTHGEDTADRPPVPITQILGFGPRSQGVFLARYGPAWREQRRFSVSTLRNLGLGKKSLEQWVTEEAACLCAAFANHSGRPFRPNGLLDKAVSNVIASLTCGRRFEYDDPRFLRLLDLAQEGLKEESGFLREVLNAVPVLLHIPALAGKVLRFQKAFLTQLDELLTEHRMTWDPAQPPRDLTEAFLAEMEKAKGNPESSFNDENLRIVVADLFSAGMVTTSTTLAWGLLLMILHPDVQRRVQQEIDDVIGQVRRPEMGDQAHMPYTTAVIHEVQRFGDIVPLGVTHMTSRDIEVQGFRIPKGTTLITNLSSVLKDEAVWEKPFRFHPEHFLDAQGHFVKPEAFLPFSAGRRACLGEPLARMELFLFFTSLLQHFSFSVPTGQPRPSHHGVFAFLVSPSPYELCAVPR
In short: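 Biochemical fluorescence assay, insect-cell-derived enzyme. Read at 1 h; inhibition taken from loss of signal against acetonitrile. Screened at 10 uM in duplicate, with concentration series for actives.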

[4] = molecular target: Cytochrome P450 3A4 (Homo sapiens) (UniProt P08684); experiment: NVS_ADME_hCYP3A4: NovaScreen (NVS) CYP450-related Enzyme Activity (ADME) Assay for human CYP3A4 (AID 2283110)
Chain of Cytochrome P450 3A4 (Homo sapiens) (P08684 whole entry, looked up): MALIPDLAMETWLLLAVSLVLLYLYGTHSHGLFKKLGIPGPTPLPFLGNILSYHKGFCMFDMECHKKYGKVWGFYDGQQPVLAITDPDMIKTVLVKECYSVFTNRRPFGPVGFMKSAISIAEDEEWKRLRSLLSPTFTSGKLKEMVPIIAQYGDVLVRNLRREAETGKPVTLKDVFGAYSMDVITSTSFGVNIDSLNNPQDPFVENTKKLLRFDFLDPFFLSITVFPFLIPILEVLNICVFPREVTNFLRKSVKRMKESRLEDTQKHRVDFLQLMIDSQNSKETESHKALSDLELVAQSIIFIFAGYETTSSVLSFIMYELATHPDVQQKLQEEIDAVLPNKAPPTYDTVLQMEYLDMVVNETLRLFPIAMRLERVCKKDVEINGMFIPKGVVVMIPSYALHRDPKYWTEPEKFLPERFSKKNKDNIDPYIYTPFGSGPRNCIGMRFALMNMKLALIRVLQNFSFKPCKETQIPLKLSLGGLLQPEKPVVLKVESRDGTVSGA
In short: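 Compounds were first screened in duplicate at 10 uM against recombinant CYP3A4 produced in insect cells, then actives were run in concentration series. Enzyme activity was measured by fluorescence after 0.33 hour, with acetonitrile as baseline.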

[5] = molecular target: Cytochrome P450 2C19 (Homo sapiens) (UniProt P33261); experiment: NVS_ADME_hCYP2C19: NovaScreen (NVS) CYP450-related Enzyme Activity (ADME) Assay for human CYP2C19 (AID 2283113);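 note: potency for inhibition seen as loss of fluorescent signal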
In short: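 Biochemical CYP2C19 inhibition screen: insect-cell recombinant protein plus fluorescent substrate, 1 h, fluorescence intensity. Acetonitrile defined baseline activity. Single 10 uM concentration in duplicate, with concentration-response follow-up for actives.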

[6] = molecular target: human Acetylcholinesterase (AChE), ACHE (gene 43) (UniProt P22303); experiment: NVS_ENZ_hAChE: NovaScreen (NVS) Enzymatic Assay for human Acetylcholinesterase (AChE) (AID 2283129)
In short: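 Cell-free colorimetric enzyme-activity assay; compounds read 0.33 hour after dosing, loss of signal vs DMSO baseline. Primary screen in duplicate at 25 uM single concentration, with active compounds retested in concentration series.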

[7] = molecular target: human Beta-secretase (BACE), BACE1 (gene 23621) (UniProt P56817); experiment: NVS_ENZ_hBACE: NovaScreen (NVS) Enzymatic Assay for human Beta-secretase (BACE) (AID 2283140);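 note: hits are inhibitors that reduce fluorescent substrate signal versus DMSO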
Chain of human Beta-secretase (BACE), BACE1 (gene 23621) (P56817 whole entry, looked up): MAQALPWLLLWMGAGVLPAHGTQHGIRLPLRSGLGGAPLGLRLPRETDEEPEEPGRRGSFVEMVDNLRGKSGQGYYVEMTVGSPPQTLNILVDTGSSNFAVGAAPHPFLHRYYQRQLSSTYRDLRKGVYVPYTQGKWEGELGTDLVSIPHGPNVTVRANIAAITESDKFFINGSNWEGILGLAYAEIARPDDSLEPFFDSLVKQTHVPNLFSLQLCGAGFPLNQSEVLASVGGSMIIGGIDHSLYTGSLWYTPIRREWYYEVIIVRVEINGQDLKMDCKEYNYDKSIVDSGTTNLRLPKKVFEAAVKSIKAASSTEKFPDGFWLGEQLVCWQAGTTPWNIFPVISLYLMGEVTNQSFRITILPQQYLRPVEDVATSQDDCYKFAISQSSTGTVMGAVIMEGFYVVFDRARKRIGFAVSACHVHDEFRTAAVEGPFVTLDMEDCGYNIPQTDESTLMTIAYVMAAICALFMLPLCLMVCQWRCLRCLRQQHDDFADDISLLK
In short: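 Recombinant BACE1 (SF9 extract) incubated with compound and fluorescent substrate, 1 h. Plates carried positive and DMSO negative controls. Initial single dose 25 uM, duplicate; confirmation by concentration series.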

[8] = molecular target: human Casein Kinase 1-delta (CK1D), CSNK1D (gene 1453) (UniProt P48730); experiment: NVS_ENZ_hCK1D: NovaScreen (NVS) Enzymatic Assay for human Casein Kinase 1-delta (CK1D) (AID 2283148)
Chain of human Casein Kinase 1-delta (CK1D), CSNK1D (gene 1453) (P48730 whole entry, looked up): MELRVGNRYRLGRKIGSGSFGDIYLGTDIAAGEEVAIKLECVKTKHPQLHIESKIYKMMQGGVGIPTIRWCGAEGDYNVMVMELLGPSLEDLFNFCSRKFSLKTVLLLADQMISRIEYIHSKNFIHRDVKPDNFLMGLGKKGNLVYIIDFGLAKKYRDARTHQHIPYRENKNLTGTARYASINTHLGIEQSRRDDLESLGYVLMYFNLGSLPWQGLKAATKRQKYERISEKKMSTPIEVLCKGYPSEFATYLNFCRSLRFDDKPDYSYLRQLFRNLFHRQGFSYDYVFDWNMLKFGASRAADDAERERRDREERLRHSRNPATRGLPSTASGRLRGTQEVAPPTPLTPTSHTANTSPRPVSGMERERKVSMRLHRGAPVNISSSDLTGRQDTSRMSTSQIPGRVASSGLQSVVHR
In short: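 Recombinant human CK1-delta, cell-free; fluorescent substrate with electrophoretic mobility-shift separation of product, read 1 h after dosing. Single 25 uM duplicate screen, then concentration-response up to 50 uM; loss of signal vs DMSO.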

[9] = molecular target: human CYP4F12, CYP4F12 (gene 66002) (UniProt Q9HCS2); experiment: NVS_ADME_hCYP4F12: NovaScreen (NVS) CYP450-related Enzyme Activity (ADME) Assay for human CYP4F12 (AID 2283111)
Chain of human CYP4F12, CYP4F12 (gene 66002) (Q9HCS2 whole entry, looked up): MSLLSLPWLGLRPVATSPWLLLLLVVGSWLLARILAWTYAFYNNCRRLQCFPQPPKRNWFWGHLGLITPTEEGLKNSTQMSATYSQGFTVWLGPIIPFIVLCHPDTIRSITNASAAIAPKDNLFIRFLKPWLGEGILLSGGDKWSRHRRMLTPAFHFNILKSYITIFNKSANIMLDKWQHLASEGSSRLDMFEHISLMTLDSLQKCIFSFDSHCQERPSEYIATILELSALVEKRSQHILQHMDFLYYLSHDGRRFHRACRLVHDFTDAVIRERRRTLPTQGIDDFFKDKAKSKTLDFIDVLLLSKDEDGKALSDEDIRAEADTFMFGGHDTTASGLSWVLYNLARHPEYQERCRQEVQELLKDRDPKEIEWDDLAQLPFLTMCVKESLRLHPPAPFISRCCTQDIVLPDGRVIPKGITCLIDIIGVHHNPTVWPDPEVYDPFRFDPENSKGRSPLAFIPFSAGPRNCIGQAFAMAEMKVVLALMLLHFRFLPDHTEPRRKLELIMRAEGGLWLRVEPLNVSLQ
In short: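 Cell-free fluorescence assay of recombinant human CYP4F12 activity on a specific substrate, read 0.5 h after dosing. Primary screen in duplicate at 10 uM, then concentration series for actives; loss of signal fitted against acetonitrile negative control.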

[10] = molecular target: human AMP-activated Protein Kinase, alpha 1 (AMPKa1), PRKAA1 (gene 5562) (UniProt Q13131); experiment: NVS_ENZ_hAMPKa1: NovaScreen (NVS) Enzymatic Assay for human AMP-activated Protein Kinase, alpha 1 (AMPKa1) (AID 2283130)
Chain of human AMP-activated Protein Kinase, alpha 1 (AMPKa1), PRKAA1 (gene 5562) (Q13131 whole entry, looked up): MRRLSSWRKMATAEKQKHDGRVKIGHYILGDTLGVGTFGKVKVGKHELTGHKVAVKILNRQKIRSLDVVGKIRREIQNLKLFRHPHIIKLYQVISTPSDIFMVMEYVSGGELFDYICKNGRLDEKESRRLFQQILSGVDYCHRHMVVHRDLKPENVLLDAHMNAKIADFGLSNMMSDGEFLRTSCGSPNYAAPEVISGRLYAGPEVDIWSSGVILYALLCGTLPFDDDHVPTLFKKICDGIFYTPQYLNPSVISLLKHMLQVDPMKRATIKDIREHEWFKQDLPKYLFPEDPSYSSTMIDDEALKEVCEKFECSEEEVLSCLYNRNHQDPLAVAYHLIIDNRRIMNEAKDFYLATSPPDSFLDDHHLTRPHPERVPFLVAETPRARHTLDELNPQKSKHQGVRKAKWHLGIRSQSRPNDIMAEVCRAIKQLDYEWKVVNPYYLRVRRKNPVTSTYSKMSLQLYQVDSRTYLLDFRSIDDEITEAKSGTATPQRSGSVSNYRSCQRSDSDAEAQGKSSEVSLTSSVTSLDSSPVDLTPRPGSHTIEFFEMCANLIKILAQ
In short: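 Recombinant human AMPKα1 activity was measured cell-free by fluorescent substrate conversion with electrophoretic mobility-shift separation, 1 h after dosing. Duplicate single-point screening was at 25 uM; actives (≥30% inhibition) were retested in concentration-response up to 50 uM.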

[11] = molecular target: human Acid Phosphatase 1 (ACP1), ACP1 (gene 52) (UniProt P24666); experiment: NVS_ENZ_hACP1: NovaScreen (NVS) Enzymatic Assay for human Acid Phosphatase 1 (ACP1) (AID 2283136)
Chain of human Acid Phosphatase 1 (ACP1), ACP1 (gene 52) (P24666 whole entry, looked up): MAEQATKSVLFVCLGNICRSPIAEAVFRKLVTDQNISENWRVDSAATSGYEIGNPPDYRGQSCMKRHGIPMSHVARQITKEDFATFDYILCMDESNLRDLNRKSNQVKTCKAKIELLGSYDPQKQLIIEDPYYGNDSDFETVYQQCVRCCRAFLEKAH
In short: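 Recombinant enzyme expressed in Sf9 cells, tested cell-free; activity read by fluorescence with electrophoretic mobility shift separation of substrate and product, 1.5 h after dosing. Primary screen in duplicate at 25 uM, actives then run in concentration series; loss of signal versus DMSO.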

[12] = molecular target: human AKT serine/threonine Kinase 1 (AKT1), AKT1 (gene 207) (UniProt P31749); experiment: NVS_ENZ_hAKT1: NovaScreen (NVS) Enzymatic Assay for human AKT serine/threonine Kinase 1 (AKT1) (AID 2283138)
In short: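 Signal loss relative to DMSO, measured by fluorescence after electrophoretic separation of substrate and product, indicates inhibition of recombinant enzyme. Readings at 1 h; screening at 25 uM, follow-up curves up to 50 uM.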

[13] = molecular target: human AKT serine/threonine Kinase 2 (AKT2), AKT2 (gene 208) (UniProt P31751); experiment: NVS_ENZ_hAKT2: NovaScreen (NVS) Enzymatic Assay for human AKT serine/threonine Kinase 2 (AKT2) (AID 2283141)
In short: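 Cell-free fluorescence/electrophoretic mobility shift readout of recombinant human AKT2 activity, 1 h after chemical dosing. Duplicate primary screen at 25 uM, then singleton concentration-response up to 50 uM; loss of signal versus DMSO baseline.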

[14] = molecular target: CDK2 (gene 1017) (UniProt P24941); experiment: NVS_ENZ_hCDK2: NovaScreen (NVS) Enzymatic Assay for human Cyclin-Cependent Kinase 2 (CDK2) (AID 2283144)
In short: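 Cell-free recombinant human CDK2 with fluorescent substrate, product separated by electrophoretic mobility shift; 1 hr read. Primary screen at 25 uM in duplicate, actives retested in concentration-response up to 50 uM; loss of signal versus DMSO.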

[15] = molecular target: human Caspase 2 (CASP2), CASP2 (gene 835) (UniProt P42575); experiment: NVS_ENZ_hCASP2: NovaScreen (NVS) Enzymatic Assay for human Caspase 2 (CASP2) (AID 2283135)
Chain of human Caspase 2 (CASP2), CASP2 (gene 835) (P42575 whole entry, looked up): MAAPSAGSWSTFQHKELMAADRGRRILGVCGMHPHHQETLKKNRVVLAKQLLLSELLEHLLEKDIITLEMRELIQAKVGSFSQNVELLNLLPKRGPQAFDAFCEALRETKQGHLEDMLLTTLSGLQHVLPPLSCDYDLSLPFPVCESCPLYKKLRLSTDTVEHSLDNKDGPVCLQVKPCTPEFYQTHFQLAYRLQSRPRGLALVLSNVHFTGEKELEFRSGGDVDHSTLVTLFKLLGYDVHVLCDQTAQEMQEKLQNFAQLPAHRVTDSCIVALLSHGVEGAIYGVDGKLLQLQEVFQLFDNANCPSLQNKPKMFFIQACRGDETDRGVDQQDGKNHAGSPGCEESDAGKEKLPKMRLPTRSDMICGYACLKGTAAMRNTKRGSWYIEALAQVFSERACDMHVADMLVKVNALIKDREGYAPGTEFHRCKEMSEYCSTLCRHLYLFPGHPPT
In short: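 E. coli-expressed enzyme in a cell-free protease assay, fluorescence read 1 h after dosing. Compounds at 25 uM in duplicate, with concentration-response up to 50 uM for hits; loss of signal against DMSO baseline.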

[16] = molecular target: Caspase-1 (Homo sapiens) (UniProt P29466); experiment: NVS_ENZ_hCASP1: NovaScreen (NVS) Enzymatic Assay for human Caspase 1 (CASP1) (AID 2283132)
Chain of Caspase-1 (Homo sapiens) (P29466 whole entry, looked up): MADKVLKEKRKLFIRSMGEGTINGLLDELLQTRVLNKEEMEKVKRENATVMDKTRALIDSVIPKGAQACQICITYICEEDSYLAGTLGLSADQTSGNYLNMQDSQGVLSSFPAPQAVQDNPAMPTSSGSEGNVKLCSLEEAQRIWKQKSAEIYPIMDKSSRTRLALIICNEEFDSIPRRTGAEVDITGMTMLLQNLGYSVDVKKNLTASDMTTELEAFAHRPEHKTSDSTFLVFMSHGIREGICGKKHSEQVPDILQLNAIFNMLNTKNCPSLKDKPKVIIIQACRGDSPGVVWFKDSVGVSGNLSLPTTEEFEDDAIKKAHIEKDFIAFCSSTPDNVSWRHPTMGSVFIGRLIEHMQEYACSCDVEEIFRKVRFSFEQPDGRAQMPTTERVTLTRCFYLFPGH
In short: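 Cell-free enzymatic assay with E. coli-expressed recombinant protein; fluorescence intensity read 1 hour after dosing. Single-concentration duplicate screen at 25 uM, then concentration-response up to 50 uM; activity fitted relative to DMSO, loss of signal meaning inhibition.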

ClCCOCCCl
AC50 [1]: 15 µM (active)
outcome [2]: inactive

CCOC(=O)[C@]1(c2ccccc2)Oc2ccccc2[C@@H]1N
AC50 [3]: 1.3 µM (active)
AC50 [1]: 5.79 µM (active)
AC50 [4]: 6.56 µM (active)
AC50 [5]: 2.09 µM (active)
AC50 [6]: 24.3 µM (active)

CS(=O)(=O)NC(=O)c1cc(Oc2ccc(C(F)(F)F)cc2Cl)ccc1[N+](=O)[O-]
AC50 [1]: 6.1 µM (active)

CC(C)(O)c1cnn2c(-c3ccc(F)c(-c4c(F)cccc4C#N)c3)cnc2n1
AC50 [1]: 2.24 µM (active)
AC50 [7]: 5.34 µM (active)
outcome [8]: inactive

Clc1ccccc1Cl
AC50 [9]: 1.91 µM (active)

CCNS(=O)(=O)C(F)(F)C(F)(F)C(F)(F)C(F)(F)C(F)(F)C(F)(F)C(F)(F)C(F)(F)F
AC50 [1]: 0.226 µM (active)
AC50 [5]: 9.65 µM (active)
outcome [10]: inactive
outcome [11]: inactive
outcome [12]: inactive
AC50 [7]: 8.43 µM (active)
outcome [13]: inactive
outcome [14]: inactive
outcome [8]: inactive

COP(=S)(OC)SCN1C(=O)c2ccccc2C1=O
AC50 [3]: 6.97 µM (active)
AC50 [1]: 4.74 µM (active)
AC50 [5]: 0.593 µM (active)

N#CC(Br)(Br)C(N)=O
outcome [4]: inactive

O=C(Nc1ccccc1)c1ccccc1I
outcome [4]: inactive
AC50 [5]: 4.95 µM (active)

CCN(CC)N=O
AC50 [9]: 6.21 µM (active)
outcome [10]: inactive
outcome [11]: inactive
outcome [2]: inactive
outcome [8]: inactive

O=C(N[C@H](c1ccccc1)[C@@H]1CN2CCC1CC2)c1c(Cl)ccc(C(F)(F)F)c1Cl
AC50 [3]: 3.5 µM (active)
outcome [4]: inactive

CCCCOC(=O)c1ccccc1C(=O)OCc1ccccc1
AC50 [5]: 2.72 µM (active)

[Cl-].[Cl-].[Hg+2]
AC50 [3]: 3.44 µM (active)
AC50 [1]: 3.68 µM (active)
AC50 [4]: 0.975 µM (active)
AC50 [5]: 0.812 µM (active)
outcome [15]: inactive

Cc1ccc(N=C=O)cc1N=C=O
AC50 [16]: 25 µM (active)
outcome [15]: inactive

CN(C)[C@@H]1C(=O)C(C(N)=O)=C(O)[C@@]2(O)C(=O)C3=C(O)c4c(O)cccc4[C@@](C)(O)[C@H]3C[C@@H]12
outcome [16]: inactive

CCCCCCCCOC(=O)c1ccc(C(=O)OCCCCCCCC)c(C(=O)OCCCCCCCC)c1
outcome [15]: inactive

COc1cc(C=O)cc2c1[C@H](COC(N)=O)[C@]1(OC(C)=O)ON2C[C@H]2[C@@H]1N2C(C)=O
outcome [14]: inactive
